The values below come from PubChem BioAssay (EPA / NIEHS).

Results filed as inconclusive are left out. The source made the active and inactive calls. Rule for the calls, unless noted: active = hit-call score of the fitted dose curve at least 0.9, where 1 is the maximum; inactive = score below 0.9.

As usually defined, the AC50 is the concentration giving half of the maximal activity seen.

Experiment [1] can be described thus: CCTE_Mundy_HCI_iCellGluta_NOG_NeuronCount: CCTE's Neurite Outgrowth Assay in iCellGluta cells for Neuron Count, Mundy Lab (AID 2284340; active = hit-call score of the fitted dose curve at least 0.9, where 1 is the maximum;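 note: cells fixed about 48 h after compound addition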). In outline: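 Neuron count read by automated high-content imaging of Hoechst 33342 and betaIII-tubulin/Alexa Fluor-488 labelling in human iPSC glutamatergic neurons. Activity fitted relative to DMSO.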
Experiment [2] in a line: CCTE_Mundy_HCI_iCellGluta_NOG_NeuriteCount: CCTE's Neurite Outgrowth Assay in iCellGluta cells for Neurite Count, Mundy Lab (AID 2284342; active = hit-call score of the fitted dose curve at least 0.9, where 1 is the maximum;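 note: chemical exposure about 48 hours starting 2 hours after plating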).
Experiment [3] can be described thus: Tanguay_ZF_120hpf_MO24: Oregon State University Tanguay Lab 24 Hour Post-fertilization zebrafish Assay for Mortality (AID 2284389). In outline:
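Embryo death at 24 hpf was recorded as present or absent in Tropical 5D zebrafish, dechorionated at 4 hpf and dosed statically from 6 hpf (28C, 0.64% DMSO); 5 uM trimethyltin chloride served as positive control.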

Experiment [4] can be described thus: Tanguay_ZF_120hpf_DP24: Oregon State University Tanguay Lab 24 Hour Post-fertilization zebrafish Assay for Delayed Development (AID 2284390). In outline:
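Scored at 24 hpf as a binary present/absent call of delayed development by brightfield, with dead embryos not assessed. Embryos (5D wild type, chorion removed with pronase at 4 hpf) dosed statically from 6 hpf at 28 C in 0.64% DMSO.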

Experiment [5] is described as follows: Tanguay_ZF_120hpf_CRAN: Oregon State University Tanguay Lab 120 Hour Post-fertilization zebrafish Assay for Craniofacial Malformation (AID 2284397). A digest of the protocol:
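Scoring of craniofacial malformation as a binary endpoint was done at 120 hpf by brightfield microscopy and was not done in dead embryos. Exposure was static, starting at 6 hpf, in dechorionated wild-type embryos held singly at 28C with 0.64% DMSO final.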

Experiment [6] in a line: Tanguay_ZF_120hpf_AXIS: Oregon State University Tanguay Lab 120 Hour Post-fertilization zebrafish Assay for Axial Malformation (AID 2284398). In outline: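 Scoring was binary (present or absent) for body-axis defects, judged by brightfield imaging at 120 hpf in surviving larvae. Exposure was static at 28C from 6 hpf in chorion-free 5D wild-type embryos, with 0.64% DMSO vehicle.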

Experiment [7] is described as follows: Tanguay_ZF_120hpf_MORT: Oregon State University Tanguay Lab 120 Hour Post-fertilization zebrafish Assay for Mortality (AID 2284399). In outline:
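Mortality, recorded present/absent via brightfield imaging at 24 and 120 hpf, in 5D zebrafish embryos exposed statically from 6 hpf after pronase chorion removal. Exposure at 28C, 0.64% DMSO vehicle, DMSO baseline.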

Experiment [8] is described as follows: Tanguay_ZF_120hpf_TCHR: Oregon State University Tanguay Lab 120 Hour Post-fertilization zebrafish Assay for Touch Responsive (AID 2284403). In outline: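 Binary touch-response calls are made at 120 hpf in 5D wild-type zebrafish larvae. These larvae were dechorionated with pronase and exposed singly from 6 hpf in sealed, dark plates at 28 °C with 0.64% DMSO final; dead embryos are excluded.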

A short description of experiment [9]: Tanguay_ZF_120hpf_ANY: Oregon State University Tanguay Lab 120 Hour Post-fertilization zebrafish Assay for Any Mortality and Malformation (AID 2284404). A digest of the protocol: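 Dechorionated Tropical 5D wild-type embryos, one per well from 6 hpf, static exposure in sealed, dark plates at 28C until 120 hpf, 0.64% DMSO final. Brightfield scoring of mortality and malformations as binary presence/absence, pooling 13 morphology endpoints.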

A short description of experiment [10]: CCTE_Padilla_ZF_Score.Craniofacial: CCTE's 144 Hour Post-fertilization zebrafish Assay Score for Craniofacial Malformation, Padilla Lab (AID 2284405). In outline:
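Craniofacial defects were scored at 6 dpf by two blinded observers using stereomicroscopy. Exposure of wild-type embryos began at 6–8 hpf in sealed wells of 10% Hanks' solution at 26C, with chemical removed by rinsing at 5 dpf.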

Experiment [11] in a line: CCTE_Padilla_ZF_Score.Edema: CCTE's 144 Hour Post-fertilization zebrafish Assay Score for Edema Malformation, Padilla Lab (AID 2284406). In outline: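 Edema scored at 6 dpf by two blinded observers under a stereo microscope, in single outbred wild-type larvae exposed from 6-8 hpf in sealed wells (Hanks', 26C, 14:10 h light) and chemical-free after a 5 dpf rinse.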
The nature of experiment [12]: CCTE_Padilla_ZF_Score.Spine: CCTE's 144 Hour Post-fertilization zebrafish Assay Score for Spine Malformation, Padilla Lab (AID 2284407). A digest of the protocol: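 Spine malformation scored at 6 dpf by two independent blinded observers under stereomicroscope, after static sealed exposure from 6–8 hpf at 26C in Hanks' solution with rinse on 5 dpf. Positive-direction fit against DMSO control.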

The test system of another experiment is TTR (gene 7276). Kind of experiment: CCTE_GLTED_hTTR_0.5uM: CCTE's human Transthyretin (hTTR) Inhibition Assay, with 0.5uM TTR, Great Lakes Toxicology and Ecology Division (GLTED) Lab (AID 2284320). A digest of the protocol:
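Probe (ANSA) displacement from 0.5 uM human transthyretin was followed by fluorescence (ex 380, em 475) after a 2 h incubation with chemical. Activity was scored as signal loss and fitted positively relative to DMSO.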

The test system of the next experiment is SERPINA7 (gene 6906). Kind of experiment: CCTE_GLTED_hTBG: CCTE's human Thyroxine-binding Globulin (TBG) Inhibition Assay, Great Lakes Toxicology and Ecology Division (GLTED) Lab (AID 2284343; active = hit-call score of the fitted dose curve at least 0.9, where 1 is the maximum;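 note: active chemicals lower fluorescence versus DMSO baseline by displacing probe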). A digest of the protocol:
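Steps: combine TBG with chemical; incubate 2 hours so that disruptors release ANSA; record fluorescence (380 ex, 475 em). Loss of signal was fitted against DMSO controls.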

Experiment [13] can be described thus: Tanguay_ZF_120hpf_BRN: Oregon State University Tanguay Lab 120 Hour Post-fertilization zebrafish Assay for Brain Region Malformation (AID 2284402). A digest of the protocol: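 Binary brightfield scoring of brain malformation at 120 hpf in 5D wild-type larvae, chorion removed with pronase at 4 hpf. Static exposure began at 6 hpf, 28C, sealed plates, DMSO 0.64% (vol/vol) as vehicle baseline.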

Experiment [14] is described as follows: IUF_NPC1_cytotoxicity_72hr: Cytotoxicity Assessment at 72 hours in the Leibniz Research Institute for Environmental Medicine (IUF) Neural Progenitor Cell Proliferation Assay (NPC1) (AID 2284332; active = hit-call score of the fitted dose curve at least 0.9, where 1 is the maximum;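 note: rising LDH signal means more cytotoxicity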). In outline: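 Readout is fluorescence from LDH-dependent resazurin conversion, sampled from culture medium after compound contact lasting 72 h. Each well holds one 0.25-0.35 mm human progenitor sphere kept at 37C, 5% CO2 with EGF and FGF.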

Consider `OCC(F)(F)C(F)(F)C(F)(F)C(F)F`, for which the compound was classed as inactive in experiment [1], in [2], in experiment [3], in experiment [4], in experiment [5] and in experiment [6]. In addition, the compound was classed as inactive in experiment [7], in experiment [8], in experiment [9], in [10], in experiment [11] and in experiment [12].
`O=C(O)C(F)(F)C(F)(F)C(F)F`: the AC50 in the experiment on TTR (gene 7276) is 14.9 µM (active). Further, the compound was called inactive in experiment [3], in experiment [4], in [5], in [6], in experiment [7] and in experiment [8]. Besides, the compound was called inactive in experiment [9], in [10], in [11] and in [12].
Take `C=CC(=O)OCC(F)(F)C(F)(F)C(F)(F)C(F)(F)COC(=O)C=C`: the AC50 with TTR (gene 7276) is 0.886 µM (active); in the experiment with SERPINA7 (gene 6906), 18.2 µM (active); in experiment [3] it was 28.3 µM (active); in experiment [4], 28.1 µM (active); in [7], 17.5 µM (active); in experiment [9] it was 14.2 µM (active). Moreover, the AC50 in [11] is 4.88 µM (active). Moreover, the compound was called inactive in experiment [1], in experiment [2], in experiment [5], in experiment [6], in experiment [8] and in [10]. Moreover, the outcome in experiment [12] was inactive.
Regarding `O=C(O)C(F)(F)C(F)(F)C(F)(F)C(F)(F)C(F)(F)C(F)(F)C(F)(F)C(F)(F)C(F)(F)C(F)(F)C(F)(F)C(F)(F)F`, the AC50 with TTR (gene 7276) is 11.6 µM (active); in [7], 7.47 µM (active); in [9], 26.3 µM (active). Moreover, the compound was classed as inactive in experiment [3], in experiment [4], in experiment [5], in experiment [6], in experiment [8] and in experiment [10]. Further, the result in experiment [11] and in experiment [12] was inactive.
Regarding `O=C(O)C(F)(F)C(F)(F)C(F)(F)C(F)(F)F`, the AC50 in the experiment on TTR (gene 7276) was 10.2 µM (active). Further, the call in experiment [3], in [4], in [5], in [6], in experiment [7] and in [8] was inactive. For the same compound, the result in [9], in [10], in experiment [11] and in [12] was inactive.
For the compound `FC(F)(F)C(F)(F)C(F)(F)CI`, the result in experiment [1], in [2], in experiment [3], in experiment [4], in experiment [5] and in [6] was inactive. Also, the call in experiment [7], in experiment [13], in [8], in experiment [9], in [10] and in [11] was inactive. The call in experiment [12] was inactive.
As for `O=C(O)C(F)(F)C(F)(F)C(F)(F)C(F)(F)C(F)(F)C(F)(F)C(F)(F)C(F)(F)C(F)(F)C(F)(F)C(F)(F)C(F)(F)C(F)(F)F`, the AC50 in the experiment with TTR (gene 7276) is 10.3 µM (active). Moreover, the call in experiment [3], in experiment [4], in [5], in [6], in experiment [7] and in [8] was inactive. Besides, the compound was classed as inactive in [9], in [10], in experiment [11] and in experiment [12].
As for `CC(CCl)OP(=O)(OC(C)CCl)OC(C)CCl` (stereo not given), the compound was called inactive in [14], in experiment [1] and in experiment [2].
For `FC(F)(I)C(F)(F)C(F)(F)C(F)(F)I`, the AC50 in the experiment with TTR (gene 7276) was 3.74 µM (active); in experiment [10], 76.2 µM (active); in experiment [11] it was 24.3 µM (active). The call in experiment [12] was inactive.
